Bioassay records deposited in PubChem BioAssay by several laboratories.
Sampled rows, rich in hits. Any-hit rate of the full collection: about 4.6%.
HIF-2a inh – HIF-2a inhibition; 786-0 RCC cells HIF-2a reporter, luciferase luminescence, overnight; inhibition, % at 18.8 µM; 0.72% of 360,000 active; AID 624352;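 active = inhibition of the luminescence signal of 40% or more relative to plate controls, in a single-dose primary screen at 18.75 µM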
Peg3 promoter – inhibitors of Peg3 promoter | HeLa PEG-Prom luciferase reporter, luminescence, overnight | inhibition, % at 20 µM | 1.7% of 360,000 active | AID 588405;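 active = inhibition of at least 50% at 20 µM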
Mdm2-MdmX inh – human Mdm2/MdmX binding inhibition; inhibition, % at 8 µM; 3% of 330,000 active; SaOS-2 split-luciferase Mdm2/MdmX complementation, luminescence; O15151+Q00987;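 active = inhibition of at least 50% at 8 µM in the primary screen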
Target sequence (O15151 whole entry, looked up): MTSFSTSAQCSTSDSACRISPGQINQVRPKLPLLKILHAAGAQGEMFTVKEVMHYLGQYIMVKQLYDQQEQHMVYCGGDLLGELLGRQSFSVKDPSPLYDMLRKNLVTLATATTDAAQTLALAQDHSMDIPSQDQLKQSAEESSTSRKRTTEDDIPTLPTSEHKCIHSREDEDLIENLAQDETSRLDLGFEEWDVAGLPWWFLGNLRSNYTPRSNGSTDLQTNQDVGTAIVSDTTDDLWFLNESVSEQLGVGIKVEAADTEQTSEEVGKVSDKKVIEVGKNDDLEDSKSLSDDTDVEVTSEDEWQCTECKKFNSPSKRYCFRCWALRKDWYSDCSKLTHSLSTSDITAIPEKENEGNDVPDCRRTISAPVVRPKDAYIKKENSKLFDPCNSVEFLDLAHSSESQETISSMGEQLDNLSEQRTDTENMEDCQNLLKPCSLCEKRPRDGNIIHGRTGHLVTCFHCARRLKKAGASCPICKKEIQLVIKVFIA
Target sequence (Q00987 whole entry, looked up): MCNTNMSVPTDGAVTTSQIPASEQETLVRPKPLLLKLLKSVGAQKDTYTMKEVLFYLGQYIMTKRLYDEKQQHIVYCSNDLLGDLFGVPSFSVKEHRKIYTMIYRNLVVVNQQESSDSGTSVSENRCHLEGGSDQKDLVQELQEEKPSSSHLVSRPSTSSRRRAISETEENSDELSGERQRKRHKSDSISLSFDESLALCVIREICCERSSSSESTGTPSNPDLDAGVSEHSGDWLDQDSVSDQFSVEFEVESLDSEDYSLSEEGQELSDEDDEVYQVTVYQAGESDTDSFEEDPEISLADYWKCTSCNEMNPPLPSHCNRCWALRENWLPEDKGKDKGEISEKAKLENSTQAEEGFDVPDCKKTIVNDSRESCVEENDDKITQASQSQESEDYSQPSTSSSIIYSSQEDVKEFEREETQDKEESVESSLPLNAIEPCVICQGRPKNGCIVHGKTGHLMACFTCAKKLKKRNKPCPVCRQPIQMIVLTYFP
KKLEB tox – CF airway cell cytotoxicity counter-screen; KKLEB CF airway cells viability, ATPlite luminescence, overnight; hits give low values; cells stimulated with P. aeruginosa culture filtrate; activity change (cytotoxicity), % at 5 µM; 0.36% of 360,000 active; AID 602141;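 active = corrected activity change at or below -50% at 5 µM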
ABHD5 PLIN5 PPI – inhibitors of human ABHD5-perilipin-5 interaction. AID 602281. Split G. princeps luciferase complementation, luminescence, 4 h. Q00G26+Q8WTS1. 0.78% of 360,000 active. inhibition, % at 4 µM;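 active = inhibition above the mean inhibition across every tested compound plus 3 SD, cut at about 22% in these data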
CF NFkB block – cystic fibrosis NF-kB activation inhibition; AID 588850; inhibition, % at 5 µM; KKLEB NF-kB-GFP reporter, PAF-induced, GFP fluorescence overnight; 0.86% of 360,000 active;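 active = at least 50% inhibition at 5 µM, scaled per plate between neutral and stimulator controls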;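 note: PAF is a Pseudomonas aeruginosa culture filtrate used as stimulus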
Mdm2 MdmX conf – human Mdm2/MdmX binding inhibition, confirmed; shares compounds with Mdm2-MdmX inh; luminescent assay; inhibition, % at 8 µM; 55% of 10,000 active; in the data active = inhibition above about 40%
Full FLuc ctr – counter-screen for Mdm2/MdmX inhibitors: full-length luciferase; inhibition, % at 8 µM; 77% of 6,200 active; shares compounds with Mdm2-MdmX inh; SaOS-2 full-length luciferase counterscreen, luminescence; AID 504607;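 active = mean inhibition at 8 µM reaching about 37%, which flags the compound as non-specific, limit read from the data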;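 note: p53-null SaOS-2 cells with luciferase driven by a doxycycline-inducible promoter; compound on cells about two nights before reading with doxycycline added after day one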
A number is an active result; – = inactive; · = not tested or not shown; ! = a repeat was not active.

SMILES	HIF-2a inh	Peg3 promoter	Mdm2-MdmX inh	KKLEB tox	ABHD5 PLIN5 PPI	CF NFkB block	Mdm2 MdmX conf	others
CC(=O)N1CCN(S(=O)(=O)c2cccc(C(=O)NC3CC3)c2)CC1	–	–	–	–	–	–	·
COc1cc2c(cc1OC)C(C)N(C(=O)c1c(C)noc1C)CC2 (stereo not drawn)	–	–	–	–	–	–	·
CCn1ccnc1CNC(=O)c1ccc(OC2CCN(C(=O)COC)CC2)cc1	–	–	–	–	–	–	·
O=C(NCc1ccco1)c1ccc2c(=O)n(-c3ccccc3)c(=S)[nH]c2c1	–	–	50	–	–	–	–
Cc1c(Cc2ccccc2)c(=O)n2c([nH]c3ccccc32)c1C#N	–	–	61	–	–	–	42	Full FLuc ctr=57
COc1cccc(/C=C2\SC(=S)N(CCCC(=O)N3CCCCC3CCO)C2=O)c1 (stereo not drawn)	69	64	78	–	–	–	61	Full FLuc ctr=–
COc1ccc(NS(=O)(=O)c2ccc(-c3cnc(C4CC4)o3)cc2)cc1OC	–	–	57	–	–	–	56	Full FLuc ctr=47
COC(=O)c1sc(-c2ccccc2)cc1NC(=O)c1ccc(OC)cc1	–	–	75	–	–	–	–
COc1ccc(/C=C2\CCCc3c2nc2ccccc2c3C(=O)OCC(=O)c2c(N)n(C)c(=O)n(C)c2=O)cc1	·	·	86	·	·	·	79	Full FLuc ctr=44
CCOC(=O)c1ccc(N2CCCCC2)c(NS(=O)(=O)c2ccc(C)cc2)c1	–	–	58.8	–	–	–	46.1	Full FLuc ctr=66.7
O=C(COc1coc(CN2CCN(c3ccccc3F)CC2)cc1=O)NC1CCCC1	–	–	–	–	–	–	·
COc1ccccc1CCNC(=O)CCSc1nc(-c2ccco2)cc(C(F)(F)F)n1	–	–	–	–	–	–	·
N#CCC(=O)Nc1ccc(C(=O)OC(C(=O)Nc2ccc([N+](=O)[O-])cc2Br)c2ccccc2)cc1 (stereo not drawn)	–	–	·	–	–	–	·
COC(=O)c1ccc(NC(=O)C(=O)c2cn(CC(=O)N3CCOCC3)c3ccccc23)cc1	–	–	55	–	–	–	–
CCCCn1nnnc1C(c1cc2ccccc2o1)N1CCN(C(=O)OC(C)(C)C)CC1 (stereo not drawn)	–	·	·	·	–	·	·
OC[C@H]1O[C@@H](n2cnc3c(NC4CCCC4)ncnc32)[C@H](O)[C@@H]1O	–	–	–	–	–	–	·
Oc1ccc(Br)cc1CNc1cccc2cccnc12	–	–	60	–	–	–	64	Full FLuc ctr=–
CN1CCN(CCCNC(=O)CCN2C(=O)COc3ccccc32)CC1	–	–	–	–	–	–	·
CN(C)CCCN(C(=O)c1ccc(S(=O)(=O)N(C)C2CCCCC2)cc1)c1nc2ccc(F)cc2s1	–	–	–	–	–	–	·
Cc1ccn2c(Nc3ccccc3C)c(-c3ccncc3)nc2c1	–	–	59	–	–	–	–
COc1ccc(-c2oc(=O)c3cc(OC)c(OC)cc3c2-c2ccc3c(c2)OCO3)cc1	–	–	–	–	–	–	·
Cc1nc2c3cc(F)ccc3n(Cc3ccccc3F)c2s1	–	–	59.4	–	–	–	45.4	Full FLuc ctr=78.5
CCc1nnc(NC(=O)C2CCN(c3ncnc4sc(C)c(C)c34)CC2)s1	–	–	53	–	–	–	53	Full FLuc ctr=81
CCc1nc2ccc(C(=O)N(C)CCN(C)C)cn2c1N(C)Cc1cc2ccccc2s1	–	–	·	–	–	–	·
COc1ccc(NS(=O)(=O)c2cc(NC(=O)c3cc(F)c(F)cc3Cl)ccc2N2CCOCC2)cc1	–	–	51	–	–	–	–
SMILES	HIF-2a inh	Peg3 promoter	Mdm2-MdmX inh	KKLEB tox	ABHD5 PLIN5 PPI	CF NFkB block	Mdm2 MdmX conf	others
O=C(NC(=S)Nc1ccc(NC(=O)c2cccs2)cc1)c1ccco1	–	–	–	–	–	–	·
Cc1c(C(=O)N/N=C/c2ccc(Cl)cc2)[nH]c2ccc(Cl)cc12	–	–	63	–	–	62	62	Full FLuc ctr=91
CC(C)(C)n1nnnc1C(c1ccc(F)cc1)N(Cc1ccc(F)cc1)Cc1ccco1 (stereo not drawn)	–	–	61	–	–	–	–
CC1(C(=O)NCc2ccccc2)CN(S(C)(=O)=O)CC(=O)N1CCc1ccc(O)cc1 (stereo not drawn)	–	·	·	·	–	·	·
C=CCNC(=S)N/N=C(\C)c1ccccn1	–	74.7	91.4	–	–	–	63.8	Full FLuc ctr=–
Cc1[nH]c2ccccc2c1/C=N/NC(=O)c1cc(-c2ccncc2)nc2ccccc12	–	–	59	–	–	–	69	Full FLuc ctr=52
CCOC(=O)C1=C[C@@H](c2ccccc2)N(S(=O)(=O)c2ccc(C)cc2)[C@H]1c1cccc(Cl)c1	–	–	·	–	–	–	·
Cc1ccc(C(=O)Nc2nc(-c3ccccn3)cs2)cc1S(=O)(=O)N1CCOCC1	–	–	89	–	–	–	81	Full FLuc ctr=–
O=C(N/N=C/c1cccc2ccccc12)c1n[nH]c2c1CCCC2	–	–	66	–	–	–	65	Full FLuc ctr=85
COc1cccc(CN2CCN(Cc3cccc(Oc4ccccc4)c3)CC2)c1OC	–	–	–	–	–	–	·
C=CCNc1sc(C(=O)c2ccc(C)cc2)c(N)c1C#N	–	–	–	–	–	–	·
COc1cc(NC(=O)c2cccc3c2C(=O)N(C2CCCCC2)C3)cc(OC)c1OC	–	–	78.0	–	–	–	42.9	Full FLuc ctr=61.4
COc1ccc(F)cc1C(=O)C1CCCN(Cc2cn(C)c3ccccc23)C1 (stereo not drawn)	–	–	–	–	–	–	·
Cc1ccnc(Nc2cccnc2)n1	–	–	·	–	–	–	·
CCN1CCN(Cc2ccc(NC(=O)c3cc(NC(=O)c4cc5cccc(OC)c5o4)cc(OC)c3)cc2C(F)(F)F)CC1	–	104	98	-53!	–	55!	–
N#C/C(=N\Nc1cccc([N+](=O)[O-])c1)C(=O)c1ccc(Br)cc1	–	–	97	-55	–	51	89	Full FLuc ctr=–
COc1ccc(CNC(=O)CSc2cccc3cccnc23)cc1	–	–	–	–	–	–	·
CCCNC(=O)C1CCN(S(=O)(=O)c2cccc3nonc23)CC1	–	–	–	–	–	–	·
Cc1cccc(C)c1NC(=O)C(c1ccc(C#N)cc1)n1c(=O)c(-c2cc3ccccc3[nH]2)nc2ccccc21 (stereo not drawn)	–	·	·	·	–	·	·
CC1(C(=O)NS(=O)(=O)Cc2ccccc2C(F)(F)F)CCN1C(=O)c1cccc(F)c1 (stereo not drawn)	–	–	·	–	–	–	·
Cc1ccc(-c2ccc(/C=N\NC(=O)c3cc4c(ccc5ccccc54)o3)o2)cc1[N+](=O)[O-]	–	91	94	–	–	–	–
